Records with an inconclusive call do not appear. Activity calls are given as the source filed them. The calls were made as follows, unless noted: active = hit-call score of the fitted dose curve at least 0.9, where 1 is the maximum; inconclusive = response in the unintended direction; inactive = score below 0.9.
What was measured:
[1] = target: human Peroxisome Proliferator-activated Receptor alpha (PPARa), PPARA (gene 5465) (UniProt Q07869); assay: ATG_PPARa_TRANS: Attagene TRANS-FACTORIAL HepG2 Assay for human Peroxisome Proliferator-activated Receptor alpha (PPARa) (AID 2283001)
human Peroxisome Proliferator-activated Receptor alpha (PPARa), PPARA (gene 5465), sequence (Q07869 whole entry, looked up, the tested form may be a part): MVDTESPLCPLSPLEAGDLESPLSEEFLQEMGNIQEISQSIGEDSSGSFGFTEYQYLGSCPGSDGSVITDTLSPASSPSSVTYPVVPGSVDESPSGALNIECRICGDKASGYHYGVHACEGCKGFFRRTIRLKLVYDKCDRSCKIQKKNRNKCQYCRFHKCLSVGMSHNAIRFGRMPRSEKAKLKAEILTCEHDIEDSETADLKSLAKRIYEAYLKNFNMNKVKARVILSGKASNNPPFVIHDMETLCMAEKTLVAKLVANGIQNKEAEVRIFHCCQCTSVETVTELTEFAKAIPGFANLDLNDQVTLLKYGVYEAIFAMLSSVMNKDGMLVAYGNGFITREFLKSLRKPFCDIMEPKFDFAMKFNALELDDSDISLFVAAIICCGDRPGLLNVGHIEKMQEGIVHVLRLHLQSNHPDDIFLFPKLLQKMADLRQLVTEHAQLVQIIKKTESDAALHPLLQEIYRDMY
Outline: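 Read-out is fluorescence of reporter cDNA fragments resolved by capillary electrophoresis after RT-PCR. Human HepG2 liver cells carried transfected PPARa-Gal4 chimera and GAL4-UAS reporter units, treated 24 h; activity scored as increase over DMSO.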

[2] = target: human Peroxisome Proliferator-activated Receptor delta (PPARd), PPARD (gene 5467) (UniProt Q03181); assay: ATG_PPARd_TRANS: Attagene TRANS-FACTORIAL HepG2 Assay for human Peroxisome Proliferator-activated Receptor delta (PPARd) (AID 2283002)
human Peroxisome Proliferator-activated Receptor delta (PPARd), PPARD (gene 5467), sequence (Q03181 whole entry, looked up, the tested form may be a part): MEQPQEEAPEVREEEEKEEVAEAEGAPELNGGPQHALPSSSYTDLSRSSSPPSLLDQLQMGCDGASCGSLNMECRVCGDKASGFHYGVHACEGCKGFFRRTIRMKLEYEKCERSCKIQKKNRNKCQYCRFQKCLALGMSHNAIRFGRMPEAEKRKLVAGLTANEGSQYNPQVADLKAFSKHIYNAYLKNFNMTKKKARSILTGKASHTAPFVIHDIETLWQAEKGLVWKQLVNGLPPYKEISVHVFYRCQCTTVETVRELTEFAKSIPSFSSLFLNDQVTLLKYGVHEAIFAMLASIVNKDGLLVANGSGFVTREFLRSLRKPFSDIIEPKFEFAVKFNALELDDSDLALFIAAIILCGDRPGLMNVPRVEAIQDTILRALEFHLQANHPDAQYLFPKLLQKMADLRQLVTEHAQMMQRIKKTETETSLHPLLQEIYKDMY
Outline: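 Read-out is induced reporter mRNA, quantified by RT-PCR with fluorescent labelling and capillary electrophoresis after 24 h dosing. Cells are HepG2 transiently carrying multiple GAL4-UAS reporter units driven by exogenous NR-GAL4 chimeras; DMSO serves as baseline.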

[3] = target: human Retinoic Acid Receptor beta (RARb), RARB (gene 5915) (UniProt P10826); assay: ATG_RARb_TRANS: Attagene TRANS-FACTORIAL HepG2 Assay for human Retinoic Acid Receptor beta (AID 2283004)
human Retinoic Acid Receptor beta (RARb), RARB (gene 5915), sequence (P10826 whole entry, looked up): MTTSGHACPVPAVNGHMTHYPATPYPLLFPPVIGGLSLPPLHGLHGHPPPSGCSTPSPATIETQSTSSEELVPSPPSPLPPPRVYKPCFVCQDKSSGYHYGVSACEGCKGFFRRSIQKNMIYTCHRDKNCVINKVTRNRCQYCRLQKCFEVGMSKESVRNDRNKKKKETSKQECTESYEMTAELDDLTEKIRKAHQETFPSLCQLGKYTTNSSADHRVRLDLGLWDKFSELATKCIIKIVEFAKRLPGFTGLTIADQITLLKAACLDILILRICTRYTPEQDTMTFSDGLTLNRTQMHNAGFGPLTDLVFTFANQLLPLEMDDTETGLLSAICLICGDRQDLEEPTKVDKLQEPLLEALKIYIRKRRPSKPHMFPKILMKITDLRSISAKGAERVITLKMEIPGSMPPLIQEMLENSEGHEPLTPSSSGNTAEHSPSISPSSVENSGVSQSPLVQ
Outline: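 Transient transfection of HepG2 with multiple reporter units → chemical dosing, 24 h → total RNA isolation → RT with oligo(dT) → reporter-specific PCR, 6-FAM primer extension, HpaI digest → capillary electrophoresis. Positive direction vs DMSO control.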

[4] = target: Retinoic acid receptor alpha (Homo sapiens) (UniProt P10276); assay: ATG_RARa_TRANS: Attagene TRANS-FACTORIAL HepG2 Assay for human Retinoic Acid Receptor alpha (RARa) (AID 2283005)
Retinoic acid receptor alpha (Homo sapiens), sequence (P10276 whole entry, looked up, the tested form may be a part): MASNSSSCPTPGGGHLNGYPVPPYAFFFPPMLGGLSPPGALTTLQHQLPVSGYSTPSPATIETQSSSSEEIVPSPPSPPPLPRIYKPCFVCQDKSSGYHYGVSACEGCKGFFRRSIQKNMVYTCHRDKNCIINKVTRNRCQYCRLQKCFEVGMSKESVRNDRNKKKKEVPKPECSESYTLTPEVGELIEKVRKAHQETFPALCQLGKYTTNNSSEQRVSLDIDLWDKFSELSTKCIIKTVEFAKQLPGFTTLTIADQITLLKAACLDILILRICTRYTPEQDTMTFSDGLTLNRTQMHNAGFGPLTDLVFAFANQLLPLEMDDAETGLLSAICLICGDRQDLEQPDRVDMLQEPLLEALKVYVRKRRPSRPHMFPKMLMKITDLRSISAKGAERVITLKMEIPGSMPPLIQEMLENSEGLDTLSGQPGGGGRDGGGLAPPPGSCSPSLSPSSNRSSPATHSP
Outline: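 Reporter transcripts, measured by RT-PCR with fluorescent labeling and capillary electrophoresis after 24 h dosing, reflect activity of an exogenous human RARa–GAL4 fusion in transiently transfected HepG2. Fitted for increase relative to DMSO.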

[5] = target: Nuclear receptor subfamily 1 group I member 2 (Homo sapiens) (UniProt O75469); assay: ATG_PXR_TRANS: Attagene TRANS-FACTORIAL HepG2 Assay for human Pregnane X Receptor (PXR) (AID 2283008)
Nuclear receptor subfamily 1 group I member 2 (Homo sapiens), sequence (O75469 whole entry, looked up, the tested form may be a part): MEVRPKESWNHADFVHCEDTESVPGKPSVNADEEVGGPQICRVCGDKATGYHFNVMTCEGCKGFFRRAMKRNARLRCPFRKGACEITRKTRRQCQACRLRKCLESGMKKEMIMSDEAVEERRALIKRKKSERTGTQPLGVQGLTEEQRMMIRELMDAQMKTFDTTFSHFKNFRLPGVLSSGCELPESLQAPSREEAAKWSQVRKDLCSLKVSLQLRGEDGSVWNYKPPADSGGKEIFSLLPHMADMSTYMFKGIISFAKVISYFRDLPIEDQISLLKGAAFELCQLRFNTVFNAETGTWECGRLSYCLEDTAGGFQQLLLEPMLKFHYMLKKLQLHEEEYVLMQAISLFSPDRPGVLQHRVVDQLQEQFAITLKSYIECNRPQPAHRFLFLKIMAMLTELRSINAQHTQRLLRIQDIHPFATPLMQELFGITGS
Outline: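 HepG2 cells transiently transfected with GAL4-UAS reporter units and PXR-Gal4 chimera, exposed 24 h. Reporter mRNA quantified by RT-PCR, fluorescent labelling, HpaI digestion and capillary electrophoresis; gain of signal vs DMSO.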

[6] = target: Retinoic acid receptor RXR-alpha (Homo sapiens) (UniProt P19793); assay: ATG_RXRa_TRANS: Attagene TRANS-FACTORIAL HepG2 Assay for human Retinoid X Receptor alpha (RXRa) (AID 2283012)
Retinoic acid receptor RXR-alpha (Homo sapiens), sequence (P19793 whole entry, looked up, the tested form may be a part): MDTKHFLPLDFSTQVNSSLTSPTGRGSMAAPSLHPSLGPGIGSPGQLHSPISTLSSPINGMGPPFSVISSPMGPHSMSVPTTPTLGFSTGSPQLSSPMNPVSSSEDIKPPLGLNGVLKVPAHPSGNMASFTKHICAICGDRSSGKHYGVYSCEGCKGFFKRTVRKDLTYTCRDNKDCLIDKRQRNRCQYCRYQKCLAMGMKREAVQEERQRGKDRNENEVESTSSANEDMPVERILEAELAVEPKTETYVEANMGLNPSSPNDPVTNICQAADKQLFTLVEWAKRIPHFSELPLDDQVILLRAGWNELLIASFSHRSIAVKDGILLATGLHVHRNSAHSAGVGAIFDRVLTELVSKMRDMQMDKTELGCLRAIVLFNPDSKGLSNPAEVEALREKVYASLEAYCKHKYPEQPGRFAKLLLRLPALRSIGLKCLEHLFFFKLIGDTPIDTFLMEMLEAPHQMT
Outline: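 Transient transfection of human HepG2 with multiple GAL4-UAS reporter constructs; 24 h compound exposure; total RNA isolated, reverse-transcribed, PCR-amplified, 6-FAM labelled, HpaI-cut, resolved by capillary electrophoresis. Positive-direction fit versus DMSO.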

[7] = target: human Retinoid X Receptor beta (RXRb), RXRB (gene 6257) (UniProt P28702); assay: ATG_RXRb_TRANS: Attagene TRANS-FACTORIAL HepG2 Assay for human Retinoid X Receptor beta (RXRb) (AID 2283013)
human Retinoid X Receptor beta (RXRb), RXRB (gene 6257), sequence (P28702 whole entry, looked up, the tested form may be a part): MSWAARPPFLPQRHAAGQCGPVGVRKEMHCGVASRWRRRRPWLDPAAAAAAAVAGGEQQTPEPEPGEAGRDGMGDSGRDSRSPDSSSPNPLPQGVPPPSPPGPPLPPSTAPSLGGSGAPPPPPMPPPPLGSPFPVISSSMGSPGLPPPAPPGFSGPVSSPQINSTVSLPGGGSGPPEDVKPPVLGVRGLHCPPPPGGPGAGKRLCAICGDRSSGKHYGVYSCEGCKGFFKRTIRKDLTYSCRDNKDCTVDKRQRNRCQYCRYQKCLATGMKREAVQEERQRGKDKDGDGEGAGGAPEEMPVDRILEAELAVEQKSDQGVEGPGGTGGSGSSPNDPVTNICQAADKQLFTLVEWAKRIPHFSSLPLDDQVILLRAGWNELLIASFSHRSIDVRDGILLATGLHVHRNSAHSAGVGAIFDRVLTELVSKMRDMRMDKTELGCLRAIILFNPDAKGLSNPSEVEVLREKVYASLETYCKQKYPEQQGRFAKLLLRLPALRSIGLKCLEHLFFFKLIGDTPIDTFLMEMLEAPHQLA
Outline: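 Transfect HepG2 with GAL4-UAS multi-reporter constructs (chimeric NR-Gal4, TRANS format); dose compound 24 h; isolate RNA, RT-PCR, FAM primer extension, HpaI digest; quantify by capillary electrophoresis; positive direction vs DMSO.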

[8] = target: human Thyroid Receptor alpha (THRa1), THRA (gene 7067) (UniProt P10827); assay: ATG_THRa1_TRANS: Attagene TRANS-FACTORIAL HepG2 Assay for human Thyroid Receptor alpha (THRa1) (AID 2283014)
Outline: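 Reporter transcript induction, read by capillary electrophoresis of 6-FAM-labelled RT-PCR products, reflects activity of a transfected THRa1-Gal4 fusion in HepG2 liver cells. Cells were dosed for 24 h; activity was fitted in the positive direction against DMSO.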

[9] = target: Peroxisome proliferator-activated receptor gamma (Homo sapiens) (UniProt P37231); assay: ATG_PPARg_TRANS: Attagene TRANS-FACTORIAL HepG2 Assay for human Peroxisome Proliferator-activated Receptor-gamma (PPARg) (AID 2283007)
Peroxisome proliferator-activated receptor gamma (Homo sapiens), sequence (P37231 whole entry, looked up): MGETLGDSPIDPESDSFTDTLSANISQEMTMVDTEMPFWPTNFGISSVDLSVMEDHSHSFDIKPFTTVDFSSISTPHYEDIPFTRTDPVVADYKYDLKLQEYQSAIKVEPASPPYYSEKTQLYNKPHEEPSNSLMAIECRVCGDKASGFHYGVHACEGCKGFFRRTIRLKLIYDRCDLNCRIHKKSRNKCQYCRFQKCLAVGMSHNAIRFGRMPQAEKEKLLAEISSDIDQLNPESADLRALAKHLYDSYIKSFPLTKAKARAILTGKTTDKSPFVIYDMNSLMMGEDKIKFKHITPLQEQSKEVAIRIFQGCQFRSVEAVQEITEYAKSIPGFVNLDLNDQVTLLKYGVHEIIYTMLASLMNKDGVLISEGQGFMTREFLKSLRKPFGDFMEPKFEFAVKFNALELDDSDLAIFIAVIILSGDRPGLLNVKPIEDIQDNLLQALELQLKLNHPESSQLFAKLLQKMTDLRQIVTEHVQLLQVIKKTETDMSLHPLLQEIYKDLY
Outline: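 Twenty-four hours after chemical dosing of transiently transfected HepG2 cells, isolated RNA was converted to cDNA, reporter sequences amplified and 6-FAM-labelled, then HpaI-digested and analysed by capillary electrophoresis. Signal increase against DMSO was fitted.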

[10] = target: human Retinoic Acid Receptor gamma (RARg), RARG (gene 5916) (UniProt P13631); assay: ATG_RARg_TRANS: Attagene TRANS-FACTORIAL HepG2 Assay for human Retinoic Acid Receptor gamma (RARg) (AID 2283009)
human Retinoic Acid Receptor gamma (RARg), RARG (gene 5916), sequence (P13631 whole entry, looked up): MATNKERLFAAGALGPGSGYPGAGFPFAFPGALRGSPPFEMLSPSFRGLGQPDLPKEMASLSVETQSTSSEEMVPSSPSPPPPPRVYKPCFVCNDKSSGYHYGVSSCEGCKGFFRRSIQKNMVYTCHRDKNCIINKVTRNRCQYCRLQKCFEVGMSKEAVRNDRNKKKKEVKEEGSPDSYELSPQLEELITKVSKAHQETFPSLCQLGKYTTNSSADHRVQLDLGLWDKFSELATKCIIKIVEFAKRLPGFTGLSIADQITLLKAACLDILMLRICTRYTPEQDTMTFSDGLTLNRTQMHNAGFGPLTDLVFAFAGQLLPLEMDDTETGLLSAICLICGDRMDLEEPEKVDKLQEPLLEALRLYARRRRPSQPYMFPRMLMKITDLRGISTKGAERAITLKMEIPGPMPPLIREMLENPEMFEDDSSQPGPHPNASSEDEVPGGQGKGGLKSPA
Outline: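 Transient transfection of HepG2 with multi-reporter constructs, then 24 h chemical treatment. Total RNA isolated, reverse-transcribed, PCR-amplified, fluorescently labelled and resolved by capillary electrophoresis; activity scored as mRNA induction versus DMSO.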

[11] = target: human RAR-related Orphan Receptor beta (RORb), RORB (gene 6096) (UniProt Q92753); assay: ATG_RORb_TRANS: Attagene TRANS-FACTORIAL HepG2 Assay for human RAR-related Orphan Receptor beta (RORb) (AID 2283010)
human RAR-related Orphan Receptor beta (RORb), RORB (gene 6096), sequence (Q92753 whole entry, looked up, the tested form may be a part): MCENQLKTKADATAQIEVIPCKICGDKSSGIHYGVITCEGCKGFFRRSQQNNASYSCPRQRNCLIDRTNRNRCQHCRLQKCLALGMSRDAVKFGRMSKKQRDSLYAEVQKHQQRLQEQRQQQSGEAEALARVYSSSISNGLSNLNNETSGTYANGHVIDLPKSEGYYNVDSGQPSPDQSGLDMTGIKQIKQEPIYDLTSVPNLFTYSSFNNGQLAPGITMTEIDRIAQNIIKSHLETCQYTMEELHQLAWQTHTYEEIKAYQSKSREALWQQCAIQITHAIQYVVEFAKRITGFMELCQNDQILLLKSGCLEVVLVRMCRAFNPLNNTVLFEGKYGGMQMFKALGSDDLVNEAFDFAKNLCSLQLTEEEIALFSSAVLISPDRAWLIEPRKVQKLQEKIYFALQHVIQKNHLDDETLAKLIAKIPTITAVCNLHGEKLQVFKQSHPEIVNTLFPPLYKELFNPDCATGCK
Outline: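 Readout is reporter-gene mRNA induction, detected as fluorescence after RT-PCR and capillary electrophoresis, fitted for gain of signal against DMSO controls. Transiently transfected HepG2 liver cells carrying GAL4-UAS reporter constructs were treated for 24 hours.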

[12] = target: human RAR-related Orphan Receptor gamma (RORg), RORC (gene 6097) (UniProt P51449); assay: ATG_RORg_TRANS: Attagene TRANS-FACTORIAL HepG2 Assay for human RAR-related Orphan Receptor gamma (RORg) (AID 2283011)
Outline: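 First, HepG2 liver cells were transfected with GAL4-UAS-driven reporter constructs and the RORg-Gal4 fusion. Next, they were treated with chemical for 24 h. Finally, reporter mRNA was quantified by RT-PCR and capillary electrophoresis, with upward activity fitted against DMSO.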

[13] = BSK_4H_Eotaxin3: BioMAP Diversity Plus: 4H Assay for Eotaxin 3 Biomarker Activity (AID 2283000; active = hit-call score of the fitted dose curve at least 0.9, where 1 is the maximum; inactive = score below 0.9;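 also: CCL26 protein level quantified by ELISA in parallel with SRB cytotoxicity check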); conditions: primary human endothelial cells (HUVEC); actives raise or lower the signal
Outline: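 Chemicals were added to human umbilical vein endothelium cultures, and Eotaxin-3 was quantified by ELISA at 24 h. Values were derived by bidirectional fitting with DMSO serving as negative control and activity baseline.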

[14] = read-out: Intercellular Adhesion Molecule 1 (ICAM1), ICAM1 (gene 3383); assay: BSK_3C_ICAM1: BioMAP Diversity Plus: 3C Assay for Intercellular Adhesion Molecule 1 (ICAM1) Biomarker Activity (AID 2283003; active = hit-call score of the fitted dose curve at least 0.9, where 1 is the maximum; inactive = score below 0.9); conditions: primary human endothelial cells (HUVEC); actives raise or lower the signal
Outline: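 ICAM-1 levels measured by ELISA after HUVEC cultures in the 3C system had been dosed for 24 h. Gain or loss of signal relative to DMSO was fitted in both directions.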

[15] = BSK_3C_Proliferation: Cell Proliferation Assessment in the BioMAP Diversity Plus: 3C Assay (AID 2283006; active = hit-call score of the fitted dose curve at least 0.9, where 1 is the maximum; inactive = score below 0.9); conditions: primary human endothelial cells (HUVEC)
Outline: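 Read-out is total protein by SRB absorbance at 560 nm, taken as a proxy for relative cell number. Primary human umbilical vein endothelium cultured below confluence was dosed for 48 h, TCA-fixed and SRB-stained; curves were fitted bidirectionally versus DMSO.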

[16] = read-out: Interleukin-1 alpha (IL1a), IL1A (gene 3552); assay: BSK_BE3C_IL1a: BioMAP Diversity Plus: BE3C Assay for Interleukin-1 alpha (IL1a) Biomarker Activity (AID 2283016; active = hit-call score of the fitted dose curve at least 0.9, where 1 is the maximum; inactive = score below 0.9); conditions: primary human bronchial epithelial cells; actives raise or lower the signal
Outline: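 BE3C primary human bronchial epithelium; cpd 24 h; IL-1a by ELISA; bidirectional fit vs DMSO; parallel SRB (0.1% SRB, 10% TCA fix, 560 nm) for cytotoxicity.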

[17] = read-out: Monocyte Chemoattractant Protein-1 (MCP1), CCL2 (gene 6347); assay: BSK_3C_MCP1: BioMAP Diversity Plus: 3C Assay for Monocyte Chemoattractant Protein-1 (MCP1) Biomarker Activity (AID 2283017; active = hit-call score of the fitted dose curve at least 0.9, where 1 is the maximum; inactive = score below 0.9); conditions: primary human endothelial cells (HUVEC); actives raise or lower the signal
Outline: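 ELISA read-out of MCP-1 from human umbilical vein endothelial cell cultures harvested 24 h post-dosing. Gain or loss of signal was fitted relative to DMSO.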

[18] = read-out: Monocyte Chemoattractant Protein-1 (MCP1), CCL2 (gene 6347); assay: BSK_4H_MCP1: BioMAP Diversity Plus: 4H Assay for Monocyte Chemoattractant Protein-1 (MCP1) Biomarker Activity (AID 2283018; active = hit-call score of the fitted dose curve at least 0.9, where 1 is the maximum; inactive = score below 0.9); conditions: primary human endothelial cells (HUVEC); actives raise or lower the signal
Outline: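 ELISA read-out of MCP-1 from human vascular endothelial primary cells taken at 24 hours after compound exposure. Activity was fitted in both directions relative to DMSO, which served as negative control.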

Measured: AC50

CC(C)c1ccc2ncccc2c1
active: [5] 21.4 µM
inactive: [1] | [2] | [3] | [4] | [6] | [7] | [8]

O=C(O)c1ccc2c(c1)C(=O)OC2=O
inactive: [1]

CC1=CC(C)C(C=O)CC1 (centres undefined)
active: [5] 27.8 µM
not listed: [8] | [13] | [14] | [15] | [16] | [17] | [18]
inactive: all other assays above

C1CNCCN1
inactive: [13] | [14] | [15] | [5] | [16] | [17]

CCCCCC1=CCCC1=O
active: [9] 35.4 µM | [5] 11.4 µM
inactive: [13] | [2] | [14] | [15] | [6] | [7] | [16] | [17] | [18]

C=CC(=O)OCCCCCCCCCC
inactive: [1] | [5] | [11] | [6] | [7] | [8]
active: [9] 3.15 µM

O=C(O)C1CCC(C(=O)O)CC1 (centres undefined)
inactive: [1] | [7]

CCCCCCCCCCCCCC(=O)OC(C)C
inactive: [1] | [3] | [4] | [9] | [5] | [10] | [12] | [6] | [7] | [8]

CCCCC(C=O)CC (centres undefined)
inactive: [1] | [9] | [5] | [7]

Nc1ccnc(=O)[nH]1
inactive: [1] | [9] | [11] | [12] | [7]

O=C1c2ccccc2C(=O)c2cc(S(=O)(=O)O)ccc21
inactive: [1] | [9] | [7]

COC(=O)CC(C)CCC=C(C)C (centres undefined)
inactive: [1] | [9] | [5] | [11] | [6] | [7]

CN(C)Cc1cc(CN(C)C)c(O)c(CN(C)C)c1
inactive: [1] | [3] | [9] | [5] | [8]

Nc1ccc(Cl)c(N)c1
inactive: [2] | [3] | [4] | [9] | [5] | [10] | [11] | [6] | [7] | [8]

CC(=O)c1ccccc1O
inactive: [1] | [9] | [5] | [11] | [6] | [7]

CC1C(C)(C)C2=C(C(=O)CCC2)C1(C)C (centres undefined)
inactive: [1] | [3] | [4] | [9] | [11] | [6]
active: [5] 7.68 µM | [7] 87.6 µM

C=CCNCC=C
inactive: [1] | [3] | [5] | [11] | [6] | [8]

— PubChem BioAssay (EPA / NIEHS)
